Reference: PubChem BioAssay AID1671202 (University of Kansas High Throughput Screening Laboratory, 2021)
Several values for one entry are separate records, joined by “and”; a condition that tells them apart may be missing. Identical values can stand only once. Hit rate of the full screen: of about 190,000 compounds, about 6,900 (3.6%) were called active. Rule as the data show it: active = inhibition above about 50%; inactive = the rest. The list comes from a sample in which actives are over-represented; it also holds similar structures and randomly drawn compounds. Some compounds were tested as several samples or in several runs, with calls that do not always agree.

What follows are molecules tested against Huntingtin (Homo sapiens) (UniProt P42858) (assay: mutant huntingtin-calmodulin interaction inhibitors – biochemical, AlphaScreen, primary screen (AID 1671202;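 also: 0% = both proteins with DMSO and 100% = one protein alone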)). Conditions: AlphaScreen His-mHTT/GST-CaM binding, luminescence; at 15 µM, stronger effect = higher value.
Sequence of Huntingtin (Homo sapiens) (P42858 whole entry, looked up, stated change not applied): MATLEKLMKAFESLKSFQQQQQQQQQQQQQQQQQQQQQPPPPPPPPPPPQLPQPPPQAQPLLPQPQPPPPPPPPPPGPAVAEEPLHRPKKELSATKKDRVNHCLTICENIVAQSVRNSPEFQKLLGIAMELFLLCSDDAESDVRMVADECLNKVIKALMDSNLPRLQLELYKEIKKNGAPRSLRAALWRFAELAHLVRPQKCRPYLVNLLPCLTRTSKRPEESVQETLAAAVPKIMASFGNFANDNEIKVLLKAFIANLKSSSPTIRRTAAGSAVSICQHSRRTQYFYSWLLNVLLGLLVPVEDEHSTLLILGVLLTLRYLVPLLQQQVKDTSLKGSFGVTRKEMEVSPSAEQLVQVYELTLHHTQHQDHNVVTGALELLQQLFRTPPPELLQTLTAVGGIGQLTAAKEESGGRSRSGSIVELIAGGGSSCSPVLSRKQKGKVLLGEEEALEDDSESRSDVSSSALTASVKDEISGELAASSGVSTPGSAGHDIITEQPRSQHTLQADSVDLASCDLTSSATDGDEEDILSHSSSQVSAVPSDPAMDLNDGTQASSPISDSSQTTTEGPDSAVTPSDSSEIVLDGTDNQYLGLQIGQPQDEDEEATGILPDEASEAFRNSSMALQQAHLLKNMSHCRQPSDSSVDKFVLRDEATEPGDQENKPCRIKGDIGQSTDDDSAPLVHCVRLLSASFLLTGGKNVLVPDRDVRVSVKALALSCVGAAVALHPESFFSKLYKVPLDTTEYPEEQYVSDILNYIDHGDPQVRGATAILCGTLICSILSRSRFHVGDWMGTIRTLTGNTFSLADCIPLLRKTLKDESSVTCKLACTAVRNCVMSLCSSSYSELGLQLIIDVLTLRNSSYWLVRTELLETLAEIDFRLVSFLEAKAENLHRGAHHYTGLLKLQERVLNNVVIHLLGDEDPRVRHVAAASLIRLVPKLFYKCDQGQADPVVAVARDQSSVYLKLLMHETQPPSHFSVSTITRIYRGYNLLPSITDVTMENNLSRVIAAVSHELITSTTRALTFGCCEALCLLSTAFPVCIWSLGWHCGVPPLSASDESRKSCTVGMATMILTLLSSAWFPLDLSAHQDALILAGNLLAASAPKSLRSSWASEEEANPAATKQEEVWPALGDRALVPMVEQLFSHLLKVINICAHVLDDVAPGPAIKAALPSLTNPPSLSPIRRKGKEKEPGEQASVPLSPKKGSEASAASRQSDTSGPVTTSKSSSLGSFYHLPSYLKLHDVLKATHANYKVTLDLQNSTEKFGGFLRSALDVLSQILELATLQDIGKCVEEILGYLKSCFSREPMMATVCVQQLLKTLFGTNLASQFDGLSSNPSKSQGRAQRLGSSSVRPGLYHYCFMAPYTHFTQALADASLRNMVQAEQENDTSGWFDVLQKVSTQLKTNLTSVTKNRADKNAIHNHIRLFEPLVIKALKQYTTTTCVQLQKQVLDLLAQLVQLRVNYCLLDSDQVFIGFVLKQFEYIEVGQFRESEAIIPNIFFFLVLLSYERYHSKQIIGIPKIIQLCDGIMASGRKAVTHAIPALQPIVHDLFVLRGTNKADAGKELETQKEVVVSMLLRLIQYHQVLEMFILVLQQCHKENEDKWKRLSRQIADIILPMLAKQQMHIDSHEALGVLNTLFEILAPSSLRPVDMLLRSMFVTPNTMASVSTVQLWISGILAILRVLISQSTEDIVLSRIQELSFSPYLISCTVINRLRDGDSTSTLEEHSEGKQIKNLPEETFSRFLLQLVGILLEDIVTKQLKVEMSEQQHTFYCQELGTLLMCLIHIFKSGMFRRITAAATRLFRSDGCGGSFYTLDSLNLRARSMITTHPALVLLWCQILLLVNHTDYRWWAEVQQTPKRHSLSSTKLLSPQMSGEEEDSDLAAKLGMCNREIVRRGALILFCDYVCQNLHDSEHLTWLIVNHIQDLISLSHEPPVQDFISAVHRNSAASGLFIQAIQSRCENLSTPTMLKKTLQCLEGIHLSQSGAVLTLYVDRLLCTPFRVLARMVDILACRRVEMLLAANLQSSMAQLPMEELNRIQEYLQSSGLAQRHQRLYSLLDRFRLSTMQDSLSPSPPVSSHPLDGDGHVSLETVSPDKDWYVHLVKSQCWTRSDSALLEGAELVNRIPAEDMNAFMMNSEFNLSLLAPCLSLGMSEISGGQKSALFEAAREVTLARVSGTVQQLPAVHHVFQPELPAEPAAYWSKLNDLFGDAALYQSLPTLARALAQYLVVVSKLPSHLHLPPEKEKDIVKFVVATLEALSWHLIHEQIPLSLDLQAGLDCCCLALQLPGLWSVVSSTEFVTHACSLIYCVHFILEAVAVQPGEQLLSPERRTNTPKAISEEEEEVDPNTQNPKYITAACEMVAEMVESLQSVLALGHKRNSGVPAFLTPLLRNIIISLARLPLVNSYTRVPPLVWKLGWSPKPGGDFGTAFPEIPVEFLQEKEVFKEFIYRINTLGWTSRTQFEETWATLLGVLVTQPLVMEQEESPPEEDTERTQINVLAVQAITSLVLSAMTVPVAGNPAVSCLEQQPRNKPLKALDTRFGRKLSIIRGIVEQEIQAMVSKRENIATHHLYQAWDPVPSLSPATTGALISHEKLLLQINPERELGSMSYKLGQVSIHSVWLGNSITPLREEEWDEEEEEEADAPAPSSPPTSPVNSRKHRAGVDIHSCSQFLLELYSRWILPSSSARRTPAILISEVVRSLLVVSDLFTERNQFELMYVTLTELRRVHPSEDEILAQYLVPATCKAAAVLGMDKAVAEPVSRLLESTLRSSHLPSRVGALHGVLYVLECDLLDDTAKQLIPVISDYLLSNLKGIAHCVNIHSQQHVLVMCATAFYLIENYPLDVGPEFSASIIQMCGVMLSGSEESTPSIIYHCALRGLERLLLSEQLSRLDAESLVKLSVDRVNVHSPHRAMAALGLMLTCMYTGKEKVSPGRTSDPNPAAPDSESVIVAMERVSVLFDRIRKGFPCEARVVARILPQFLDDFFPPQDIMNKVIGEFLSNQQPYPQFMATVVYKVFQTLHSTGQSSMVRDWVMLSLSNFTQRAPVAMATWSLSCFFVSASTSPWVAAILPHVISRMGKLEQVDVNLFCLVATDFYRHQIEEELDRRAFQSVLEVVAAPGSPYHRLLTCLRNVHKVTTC

SMILES | inhibition
Nc1ncnc(NCc2cccc(Cl)c2)c1[N+](=O)[O-] | 3% (inactive)
Cc1ccc(N2C(=O)CC(Nc3ccc(N4CCOCC4)cc3)C2=O)c(Br)c1 (stereo not drawn) | 60.1% (active) and 18.3% (inactive)
CCn1c(SCc2ccccc2F)nnc1-c1cccc([N+](=O)[O-])c1 | 13.8% (inactive)
COc1ccc(C2CC(c3ccccc3)=NN2C(=O)c2ccc(Br)o2)cc1 (stereo not drawn) | -1% (inactive)
O=C(C1CCCC1)N1CCN(Cc2noc(-c3cccc4ccccc34)n2)CC1 | 19.3% (inactive)
COc1cc(C(c2cc3c(cc2O)OCO3)N2CCCC2)cc(OC)c1OC (stereo not drawn) | 81.6% (active)
CCCN1CCn2cc(C(=O)N3CCN(c4ccccc4)CC3)nc2C1 | 63% (active)
Cn1nc(-c2nnc(-c3ccccc3Cl)o2)c2c1CCN(C(=O)CCc1ccccc1)C2 | 76.5% (active)
N#CCn1cccc1-c1nc(-c2ccncc2)no1 | 38.7% (inactive)
CC1(C)CC(=O)C(C(=N)CC2CC(=O)NC(=O)C2)=C(O)C1 | 3% (inactive)
O=C(N1CCOCC1)[n+]1ccc(/C=C/c2ccc(Cl)cc2)cc1 | 8% (inactive)
Cc1nc(N=C(N)N)nc2c(C)cccc12 | 25.3% (inactive)
COc1cccc(C=C2Oc3c(ccc(O)c3CN(C)Cc3ccccc3)C2=O)c1OC | 93.1% (active)
O=C(COc1ccc(Br)cc1)Nc1ccc2c(c1)OCO2 | 0.4% (inactive)
CCNc1cc(Nc2ccccc2)c2c3c(onc13)-c1ccccc1C2=O | 100% (active)
COc1ccccc1Oc1ncnc2scc(-c3ccc(F)cc3)c12 | -1% (inactive)
CN(C)C(=O)C1CCN(c2nc3ccc(-c4cccc(F)c4)nc3s2)CC1 | 0.2% (inactive)
COc1ccc2oc(-c3ccc(NC(=O)c4cccc(Br)c4)cc3)nc2c1 | 34% (inactive)
COc1ccc(N2CCN(CC(O)COC34CC5CC(CC(C5)C3)C4)CC2)cc1 (stereo not drawn) | 27.7% (inactive)
CN(C)Cc1c(O)ccc2c1OC(=Cc1cccs1)C2=O | 1.1% (inactive)
O=C(Nc1nnc(Cc2cccs2)o1)c1ccc(Cl)cc1Cl | 6% (inactive)

SMILES | inhibition
O=C(Nc1ccc(N2CCOCC2)cc1)c1cccc(Br)c1 | -1.7% (inactive)
Cc1cc2[nH]c(C(=O)Nc3cc(F)c(F)c(F)c3)c(CN(C)C)c2s1 | 8.9% (inactive)
Cc1ccc(-c2csc(NC(=O)c3ccc([N+](=O)[O-])cc3)n2)c(C)c1 | 10.4% (inactive)
C[C@H]1CCC(=O)N([C@H](CSc2ccccc2)Cc2ccccc2)CC1 | -8.3% (inactive)
COc1ccccc1C=C1Oc2cc(C)cc(O)c2C1=O | -4.4% (inactive)
O=C(Nc1ccc(Cl)cc1)c1cc(S(=O)(=O)NCc2ccccc2)ccc1Cl | 13% (inactive)
O=C(Cc1nnc(-c2cccc(F)c2)o1)N1CCOCC1 | -5.8% (inactive)
C=CS(=O)(=O)N(Cc1nnn(Cc2ccccc2)c1Br)[C@H](C(=O)OC)C(C)C | -13.3% (inactive)
O=C(C1COc2ccccc2O1)N1CCc2c(nc3cc(-c4ccccc4)[nH]n3c2=O)C1 (stereo not drawn) | 76.2% (active)
CC(=O)Nc1cccc(N=Cc2ccc(Cl)cc2Cl)c1 | -2% (inactive)
CC(C)(C)CC(=O)N1CC(C(=O)NC2CC2)C(c2ccc(F)cc2)C1 (stereo not drawn) | -0.9% (inactive)
O=C(CCc1ccccc1)NCc1cccnc1-c1ccccc1 | -6.5% (inactive)
CCOc1ccc(CC(=O)N2CC3CC2CC3NC(=O)c2ccccc2)cc1 (stereo not drawn) | 5.36% (inactive)
N#CCOc1ccc2c(=O)c(-c3ccccc3)coc2c1 | -3% (inactive)
O=C(NCc1ccco1)c1cc2nc(-c3ccc(Cl)cc3)cc(C(F)(F)F)n2n1 | -2% (inactive)
Cc1ccc(OCCOCCN2CCOCC2)c([N+](=O)[O-])c1 | 2% (inactive)
CCOc1cccc2c1OC(c1cccc(OC)c1OC)N1N=C(c3ccc(C)o3)CC21 (stereo not drawn) | 67% (active)
COc1cccc(CN2CCc3nc(N4CCN(c5ccc(F)cc5)CC4)ncc3C2)c1 | -4.69% (inactive)
Cc1ccccc1-n1nc2c(c1NC(=O)C1CC1)CSC2 | 60% (active)
O=c1[nH]c2c(c(=O)[nH]1)C(c1cc([N+](=O)[O-])ccc1N1CCOCC1)O2 (stereo not drawn) | 3% (inactive)
CCOC(=O)C1CCN(C(=O)C2CCc3sc(C(=O)N4CCCCC4)cc3C2)CC1 (stereo not drawn) | 4.24% (inactive)

SMILES | inhibition
CCC(C)NC(=O)c1cn(CC(C)C)c(=O)c2c1c1ccccc1n2C (stereo not drawn) | -2% (inactive)
Brc1ccc(CSc2cccc3cccnc23)cc1 | 54% (active)
N#CC1=C(N)Oc2n[nH]c(-c3ccccc3)c2C1c1ccc(F)c(Br)c1 (stereo not drawn) | 20% (inactive)
CC(=O)N1CCc2[nH]c3ccc(C(=O)NC4CCCCC4)cc3c2C1 | 9.6% (inactive)
O=C(Nc1c2c(nn1-c1ccc(Cl)cc1)CSC2)c1cccc([N+](=O)[O-])c1 | -9% (inactive)
Cc1ccc(CNC(=O)c2cccc(N3CCNC(c4ccccc4)C3)n2)cc1 (stereo not drawn) | 57.7% (active)
Cc1cccc(NC(=O)C2CCN(C(=O)c3ccc(F)cc3)CC2)c1 | -0.6% (inactive)
Cc1cccc2nnc(N3CCC(C(=O)N4CCOCC4)CC3)n12 | 1.65% (inactive)
CCCNC(=O)C1CCN(Cc2cn(C)c3ccc(Cl)cc23)CC1 | -7.24% (inactive)
O=[N+]([O-])C(=C1SCCS1)C(=C(Cl)Cl)N1CCCC1 | 62% (active)
COc1ccc(-c2c(C(F)(F)F)oc3cc(O)ccc3c2=O)cc1 | 10% (inactive) and -0.6% (inactive)
Cc1cc(C2CCCN2C(=O)c2cc(-c3ccccc3F)no2)no1 (stereo not drawn) | -0.13% (inactive)
CC(C)C1C(=O)N(Cc2cn(CCC3OCCO3)nn2)CCS(=O)(=O)N1Cc1ccc(-c2ccccc2C(F)(F)F)cc1 (stereo not drawn) | 43.5% (inactive)
COc1ccc(N2C(=O)C3CCCN3C2c2ccc(Cl)c(Cl)c2)cc1 (stereo not drawn) | 68% (active)
O=C1CCCC2=C1C(c1cccc(Br)c1)n1nc(-c3ccccc3)nc1N2 (stereo not drawn) | -1.86% (inactive)
CCN(CCCNC(=O)C1CC(=O)N(C2CCCCCCC2)C1)c1cccc(C)c1 (stereo not drawn) | 53% (active)
COc1cc(C(=O)Nc2cccc3nsnc23)cc(OC)c1OC | -8.5% (inactive)
COc1cccc(CNC(=O)N2CCCC3(C2)Nc2cccnc2NC3=NC2CCCC2)c1 (stereo not drawn) | 1.31% (inactive)
O=C(NCCc1ccccn1)C1CCN(c2nccn3nc(-c4ccc(F)cc4)cc23)CC1 | 15% (inactive)
COc1ccc(-c2ncc3c(n2)CCN(C(=O)c2cccc(OC)c2)C3)cc1 | 11.1% (inactive)
O=C(CN1C(=O)CCC1=O)N1CCC(Oc2nc3ccc(F)cc3s2)CC1 | -3.4% (inactive)
